Measured values taken from PubChem BioAssay (NCATS).
Inconclusive results are not listed. Activity calls are given as the source filed them. Unless noted, the call rests on the fitted dose curve; in most records, active means well fitted curve in the direction sought with a large enough effect; inconclusive means small, poorly fitted or top-dose-only effect, or another doubt; inactive means no such curve, though single readings can be large; an effect the other way counts as inactive or inconclusive.

How the values were obtained:
[1] = target: Tyrosine-protein kinase Yes (Homo sapiens) (UniProt P07947); test: qHTS for small molecule inhibitors of Yes1 kinase: Primary Screen (AID 686947); further: nearly all actives have a fitted effect of over 60% in size; further: potency means the concentration at half of the fitted maximal effect
Summary of the method: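 ADP-Glo luminescence reports ADP formed by 4 nM Yes1 phosphorylating poly(E4Y) (0.3 mg/mL) with 0.1 mM ATP for 60 min at room temperature, following 20 min compound preincubation; normalised between DMSO wells with and without enzyme.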

[2] = qHTS for small molecule inhibitors of Yes1 kinase: Counter Assay (AID 686950);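 further: no kinase present so only ADP-Glo detection of a fixed ADP amount is tested; luminescence from ADP-Glo reporting ADP in a fixed ATP and ADP mixture; 0% = DMSO wells with ATP plus ADP and -100% = ATP-only wells without ADP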
Summary of the method: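 ADP-Glo luminescence read after a 60 min room-temperature incubation of compound with an ATP/ADP mix (0.08 mM/0.02 mM) and no kinase, following a 20 min compound preincubation. Signal scaled between ATP+ADP (max) and 0.1 mM ATP-only (min) wells; Tris pH 7.5, Mg2+, DTT.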

[3] = qHTS Assay for Identifying Gametocytocidal Compounds (AID 743244); further: potency means the concentration at half of the fitted maximal effect;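 on max response: on the % scale 0 is the no-effect control and ±100 the full control effect; actives lower the fluorescent signal which means gametocytes are killed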; settings: P. falciparum 3D7 stage III-V gametocytes, alamarBlue, 72 h; max response: stronger effect = lower value
Summary of the method: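 Fluorescence at Ex 525/Em 598 nm, recorded 24 h after alamarBlue addition, reports residual metabolic activity of 3D7 gametocytes (stages III–V) following 72 h compound exposure at 37 °C, 5% CO2.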

[4] = qHTS profiling for inhibitors of Plasmodium falciparum (3D7) proliferation (AID 743322; call rule not given here;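 further: infected erythrocytes exposed to compound for 72 h before lysis; 100% = DMSO vehicle wells and 0% = 0.29 µM artemisinin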); settings: P. falciparum 3D7 proliferation; at 28.7 µM (top of the series) unless noted
Summary of the method: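 Parasite DNA was quantified by SYBR Green I fluorescence (ex 485, em 535 nm) after overnight lysis in saponin/Triton buffer at room temperature. Cultures at 0.3% parasitemia and 2.5% hematocrit were first exposed to compound for 72 h at 37 C; signals were normalised to artemisinin (0.29 uM) and vehicle wells.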

[5] = qHTS profiling for inhibitors of Plasmodium falciparum (DD2) proliferation (AID 743323; call rule not given here); settings: lower = more inhibition; at 28.7 µM (top of the series) unless noted
Summary of the method: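 1536-well qHTS; infected RBCs 0.3% parasitemia/2.5% Hct final; cpd 72 h 37 C 5% CO2; lysis buffer + SYBR Green I, o/n RT dark; FI 485/535; norm. to 0.29 uM artemisinin and DMSO, plate-stack corrected.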

Tyrosine-protein kinase Yes (Homo sapiens), sequence (P07947 whole entry, looked up): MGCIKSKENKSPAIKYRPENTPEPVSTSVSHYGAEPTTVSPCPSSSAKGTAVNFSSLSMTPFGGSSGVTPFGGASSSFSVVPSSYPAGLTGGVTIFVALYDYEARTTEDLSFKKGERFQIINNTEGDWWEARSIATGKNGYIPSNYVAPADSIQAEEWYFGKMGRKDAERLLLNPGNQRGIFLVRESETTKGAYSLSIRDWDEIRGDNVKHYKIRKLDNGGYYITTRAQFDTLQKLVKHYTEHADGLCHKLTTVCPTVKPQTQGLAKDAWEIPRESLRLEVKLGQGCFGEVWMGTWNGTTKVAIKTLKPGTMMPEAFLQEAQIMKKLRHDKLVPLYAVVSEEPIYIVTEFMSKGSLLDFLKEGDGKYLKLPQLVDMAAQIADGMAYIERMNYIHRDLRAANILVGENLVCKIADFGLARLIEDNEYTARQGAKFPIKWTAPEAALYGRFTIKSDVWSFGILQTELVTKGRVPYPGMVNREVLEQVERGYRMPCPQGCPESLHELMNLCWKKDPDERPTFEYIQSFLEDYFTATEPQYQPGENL

SMILES: CNC(=O)c1cc(Oc2ccc(NC(=O)Nc3ccc(Cl)c(C(F)(F)F)c3)c(F)c2)ccn1
- Potency [1]: 4.87 µM (active)
- outcome [2]: inactive
- max response [3]: 21.4% (inactive)
- remaining parasite growth % (stronger effect = lower value) [4]: 1.04%
- activity, percent of control [5]: 5.46%

SMILES: CN(C)CCCNC(=O)c1ccc(-c2cc(O)c3ncccc3c2)cc1
- Potency [1]: 38.7 µM (active)
- outcome [2]: inactive
- Potency [3]: 2.96 µM (active)
- remaining parasite growth % (stronger effect = lower value) [4]: 3.59%
- activity, percent of control [5]: 5.19%

SMILES: COc1cccc(OC)c1-c1cc(C(=O)NC2(C(=O)O)C3CC4CC(C3)CC2C4)nn1-c1ccnc2cc(Cl)ccc12 (configuration not stated)
- Potency [1]: inactive
- outcome [2]: inactive
- max response [3]: 42.4% (inactive)
- remaining parasite growth % (stronger effect = lower value) [4]: 23.7%
- activity, percent of control [5]: 56.1%

SMILES: COc1nc(C)cnc1NS(=O)(=O)c1cccnc1-c1ccc(-c2nnco2)cc1
- Potency [1]: inactive
- outcome [2]: inactive
- max response [3]: 18.4% (inactive)
- remaining parasite growth % (stronger effect = lower value) [4]: 63.7%
- activity, percent of control [5]: 88%

SMILES: COC(=O)Nc1ccc(-c2nc(N3CCOCC3)c3cnn(C4CCN(C(=O)OC)CC4)c3n2)cc1
- Potency [1]: inactive
- outcome [2]: inactive
- max response [3]: 6.16% (inactive)
- remaining parasite growth % (stronger effect = lower value) [4]: 3.29%
- activity, percent of control [5]: 7.64%

SMILES: Cc1cccc(Nc2nc(N[C@@H]3CCCC[C@H]3N)ncc2C(N)=O)c1
- Potency [1]: 0.387 µM (active)
- outcome [2]: inactive
- Potency [3]: 9.35 µM (active)
- remaining parasite growth % (stronger effect = lower value) [4]: 0.221%
- activity, percent of control [5]: 4.78%

SMILES: CC(O)=C(C#N)C(=O)Nc1ccc(C(F)(F)F)cc1
- Potency [1]: inactive
- outcome [2]: inactive
- max response [3]: 27.1% (inactive)
- remaining parasite growth % (stronger effect = lower value) [4]: 89.8%
- activity, percent of control [5]: 95.5%

SMILES: Nc1ccc(-c2ccc3ncc4ccc(=O)n(-c5cccc(C(F)(F)F)c5)c4c3c2)cn1
- Potency [1]: 27.4 µM (active)
- outcome [2]: inactive
- Potency [3]: 0.027 µM (active)
- remaining parasite growth % (stronger effect = lower value) [4]: -1.33%
- activity, percent of control [5]: -0.278%

SMILES: NC(=O)c1ccc(N(C(N)=O)c2c(F)cccc2F)nc1-c1ccc(F)cc1F
- Potency [1]: inactive
- outcome [2]: inactive
- max response [3]: 15.2% (inactive)
- remaining parasite growth % (stronger effect = lower value) [4]: 84.7%
- activity, percent of control [5]: 83.3%

SMILES: COc1cc2ncn(-c3cc(OCc4ccccc4S(C)(=O)=O)c(C#N)s3)c2cc1OC
- Potency [1]: 0.232 µM (active)
- outcome [2]: inactive

SMILES: COc1cc2c(cc1OC)CC(=O)N(CCCN(C)C[C@H]1Cc3cc(OC)c(OC)cc31)CC2
- Potency [1]: inactive
- outcome [2]: inactive
- max response [3]: -6.61% (inactive)
- remaining parasite growth % (stronger effect = lower value) [4]: 105%
- activity, percent of control [5]: 102%

SMILES: O=C(Nc1cccc(Cl)c1)Nc1ncc(CCNc2ncnc3ccsc23)s1
- Potency [1]: inactive
- outcome [2]: inactive
- max response [3]: 5.02% (inactive)
- remaining parasite growth % (stronger effect = lower value) [4]: 0.421%
- activity, percent of control [5]: 4.65%

SMILES: CC(C)C[C@H](NC(=O)c1cc2ccccc2s1)C(=O)N1CCN(C(=O)[C@H](CO)NS(=O)(=O)c2ccc(Cl)cc2Cl)CC1
- Potency [1]: inactive
- outcome [2]: inactive
- max response [3]: 4.85% (inactive)
- remaining parasite growth % (stronger effect = lower value) [4]: 17.9%
- activity, percent of control [5]: 27.2%

SMILES: O=C1C(CCC(O)c2ccc(F)cc2)C(c2ccc(O)cc2)N1c1ccc(F)cc1 (configuration not stated)
- Potency [1]: inactive
- outcome [2]: inactive
- max response [3]: 8.66% (inactive)
- remaining parasite growth % (stronger effect = lower value) [4]: 18.4%
- activity, percent of control [5]: 83.7%

SMILES: CCCCCCCCCCCCCC(=O)N[C@H](CO)[C@H](O)c1ccc([N+](=O)[O-])cc1
- Potency [1]: inactive
- outcome [2]: inactive
- max response [3]: -2.76% (inactive)
- remaining parasite growth % (stronger effect = lower value) [4]: 90.4%
- activity, percent of control [5]: 82.3%

SMILES: O=C1Nc2ccc(I)cc2C1=Cc1cc(Br)c(O)c(Br)c1
- Potency [1]: 5.82 µM (active)
- outcome [2]: inactive

SMILES: N#CC(c1ccc(Cl)cc1)c1c(Cl)cc(-n2ncc(=O)[nH]c2=O)cc1Cl (configuration not stated)
- max response [3]: -5.57% (inactive)

SMILES: CCCCN(CCCC)CC(O)c1cc(Cl)cc2c1-c1ccc(Cl)cc1C2=Cc1ccc(Cl)cc1 (configuration not stated)
- Potency [3]: 0.059 µM (active)

SMILES: COc1ccnc(CS(=O)c2nc3ccc(OC(F)F)cc3[nH]2)c1OC (configuration not stated)
- max response [3]: 7.9% (inactive)

SMILES: COc1ccc(CCN(C)CCCOc2ccc(S(=O)(=O)c3[nH]c4ccccc4c3C(C)C)cc2)cc1OC
- Potency [1]: inactive
- outcome [2]: inactive
- remaining parasite growth % (stronger effect = lower value) [4]: -1%
- activity, percent of control [5]: 1.03%

SMILES: O=C(O)Cc1cccc(OCCCN(Cc2cccc(C(F)(F)F)c2Cl)CC(c2ccccc2)c2ccccc2)c1
- outcome [2]: inactive
- max response [3]: 0.38% (inactive)
- remaining parasite growth % (stronger effect = lower value) [4]: 36.2%
- activity, percent of control [5]: 34.1%

SMILES: O=C(O)c1nc(=O)[nH]c(=O)[nH]1
- max response [3]: 15.4% (inactive)

SMILES: O=C1NC(=O)C(c2cnc3ccccn23)=C1c1cn2c3c(cccc13)CN(C(=O)N1CCOCC1)CC2
- remaining parasite growth % (stronger effect = lower value) [4]: 49.3%
- activity, percent of control [5]: 63.3%

SMILES: O=C1CN2Cc3c(ccc(Cl)c3Cl)N=C2N1
- remaining parasite growth % (stronger effect = lower value) [4]: 87%
- activity, percent of control [5]: 93.4%

SMILES: CCN(CC)CCCCNc1nc2cc(Cl)c(Cl)cc2nc1-c1ccc(-c2cccs2)s1
- outcome [2]: inactive
- remaining parasite growth % (stronger effect = lower value) [4]: 0.96%
- activity, percent of control [5]: 1.46%

SMILES: CN(C)CCN(C)C(=O)c1ccc(NC(=O)Nc2ccc(-c3nc(N4CCOCC4)c4ccn(CC(F)(F)F)c4n3)cc2)cc1
- outcome [2]: inactive
- Potency [3]: 23.5 µM (active)
- remaining parasite growth % (stronger effect = lower value) [4]: -0.909%
- activity, percent of control [5]: 0.114%

SMILES: CO[C@H]1O[C@@H]2O[C@@]3(C)CC[C@@H]4[C@@H](C)CC[C@@H]([C@H]1C)[C@@]24OO3
- Potency [3]: 0.0118 µM (active)

SMILES: CCCCOCCOc1nc(-c2ccc(C(=O)O)c(F)c2)sc1C
- outcome [2]: inactive
- max response [3]: 43.8% (inactive)
- remaining parasite growth % (stronger effect = lower value) [4]: 105%
- activity, percent of control [5]: 99.2%

SMILES: CN1CCN2c3ncccc3Cc3ccccc3C2C1 (configuration not stated)
- max response [3]: 6.21% (inactive)

SMILES: CC(C)CN(C[C@@H](O)[C@H](Cc1ccccc1)NC(=O)O[C@H]1CO[C@H]2OCC[C@H]21)S(=O)(=O)c1ccc(N)cc1
- max response [3]: -5.35% (inactive)

SMILES: CC(=O)NCCC(=O)N[C@@H](CCC(N)=O)C(=O)N[C@@H](CO)C(=O)N[C@@H](CCC(N)=O)C(=O)N[C@@H](CCC(N)=O)C(=O)N[C@H](C(=O)N[C@@H](Cc1ccccc1)C(=O)N[C@]1(C)CCCCCCC=CCCC[C@@](C)(C(=O)N[C@@H](CCC(N)=O)C(=O)N[C@@H](CC(N)=O)C(N)=O)NC(=O)[C@H](CC(C)C)NC(=O)[C@H](CC(C)C)NC(=O)[C@@H](CCCNC(=N)N)NC(=O)[C@H](Cc2c[nH]c3ccccc23)NC(=O)[C@H](CC(C)C)NC(=O)[C@H](CC(N)=O)NC1=O)[C@H](C)O
- outcome [2]: inactive
- remaining parasite growth % (stronger effect = lower value) [4]: 38.2%
- activity, percent of control [5]: 68.3%
